PubChem BioAssay (NCATS)
Records with an inconclusive call do not appear. Activity calls are given as the source filed them. The call rests on the fitted dose curve; in most records, active means well fitted curve in the direction sought with a large enough effect; inconclusive means small, poorly fitted or top-dose-only effect, or another doubt; inactive means no such curve, though single readings can be large; an effect the other way counts as inactive or inconclusive.

Tests used:
[1] = BET inhibitor-based combinations targeting novel dependencies in MECOM-rearranged (r) AML: SET-2 cell line (AID 2202231); conditions: SET-2 AML cells viability, CellTiter-Glo luminescence, 48 h; viability: active compounds read low, concentration not given here; further: nearly all actives have a fitted effect of over 35% in size;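 on viability: plate controls were DMSO treated cells for no effect and wells without cells for full effect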
Outline: (§1)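 Cells were plated at 500 per well and exposed to an 11-point dose series of each drug for 48 hr. Viability was measured by CellTiter-Glo luminescence, normalized to DMSO and empty-well controls, and summarized as AUC and per-cell-line Z-AUC.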

[2] = BET inhibitor-based combinations targeting novel dependencies in MECOM-rearranged (r) AML: OCI-AML3 cell line (AID 2202232); conditions: Potency: OCI-AML3 viability; further: nearly all actives have a fitted effect of over 35% in size;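 on viability (% of control): series mostly up to about 46 µM; plate controls were DMSO vehicle wells for no effect and wells without cells for full effect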
Outline: as §1

[3] = BET inhibitor-based combinations targeting novel dependencies in MECOM-rearranged (r) AML: MV-4-11 cell line (AID 2202233); further: nearly all actives have a fitted effect of over 45% in size;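 on viability, % of control: plate controls were DMSO for no effect and blank wells for full effect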
Outline: (§2)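 Activity is given as area under the curve and as Z-AUC, mean-centred within each cell line. It comes from 11-point dose curves normalized to DMSO and empty wells. CellTiter-Glo luminescence was read after 48 hr drug exposure of 500 cells/well.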

[4] = BET inhibitor-based combinations targeting novel dependencies in MECOM-rearranged (r) AML: HNT-34 cell line (AID 2202234); further: nearly all actives have a fitted effect of over 35% in size;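 on viability (% of control): plate controls were vehicle wells for no effect and cell-free wells for full effect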
Outline: as §2

[5] = BET inhibitor-based combinations targeting novel dependencies in MECOM-rearranged (r) AML: AML-191 cell line (AID 2202236; further: nearly all actives have a fitted effect of over 35% in size;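 on viability (% of control): plate controls were vehicle wells for no effect and wells without cells for full effect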)
Outline: as §1

[6] = BET inhibitor-based combinations targeting novel dependencies in MECOM-rearranged (r) AML: UCSD-AML1 cell line (AID 2202235); further: nearly all actives have a fitted effect of over 40% in size;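 on viability (% of control): series mostly up to about 46 µM; plate controls were DMSO vehicle wells for no effect and blank wells for full effect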
Outline: as §2

[7] = BET inhibitor-based combinations targeting novel dependencies in MECOM-rearranged (r) AML: AML-194 cell line (AID 2202237; further: nearly all actives have a fitted effect of over 40% in size;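 on viability (% of control): plate controls were vehicle wells for no effect and wells without cells for full effect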)
Outline: as §1
Potency means the concentration at half of the fitted maximal effect.

CC(=O)OCC(=O)[C@@]12OC(C)(C)O[C@@H]1C[C@H]1[C@@H]3C[C@H](F)C4=CC(=O)C=C[C@]4(C)[C@@]3(F)[C@@H](O)C[C@@]12C
inactive: viability [1] 105% | Potency [2] | Potency [3] | Potency [4] | Potency [5]

C[C@]12CC[C@H](O)CC1=CC[C@@H]1[C@@H]2CC[C@]2(C)C(c3cccnc3)=CC[C@@H]12
inactive: viability [1] 107% | Potency [2] | Potency [3] | Potency [4] | Potency [6] | Potency [7]

COc1cc(N2CCN(C)CC2)ccc1Nc1ncc2c(n1)N(C)c1ccccc1C(=O)N2C
active: Potency [1] 16.6 µM | Potency [2] 2.35 µM | Potency [3] 1.32 µM | Potency [4] 16.6 µM | Potency [5] 18.6 µM | Potency [7] 20.9 µM

Nc1cc(COc2c(Cl)cc(C[C@H](N)C(=O)O)cc2Cl)c2oc(-c3ccccc3)nc2c1
active: Potency [1] 11.8 µM | Potency [2] 13.2 µM | Potency [3] 10.5 µM
inactive: Potency [4] | Potency [7]

CCCNC(=O)c1cn2ncnc(Nc3cc(C(=O)NC4CC4)ccc3C)c2c1C
inactive: viability [1] 99.9% | Potency [2] | Potency [3] | Potency [4] | Potency [5] | Potency [7]

C/C=C(/C)C(=O)O[C@H]1C(C)=CC23C(=O)C(C=C(CO)[C@@H](O)[C@]12O)[C@H]1[C@@H](C[C@H]3C)C1(C)C (some centres not stated)
active: Potency [1] 7.42 µM | Potency [2] 0.0053 µM | Potency [3] 0.0525 µM | Potency [6] 0.0019 µM

CC(C)NC(=O)C1CCC(n2c(NC(=O)c3ccc(F)cc3)nc3ccc(CN4CCC(C(C)(C)O)CC4)cc32)CC1 (configuration not stated)
active: Potency [2] 3.62 µM | Potency [3] 1.82 µM
inactive: viability [1] 121% | Potency [6]

N#Cc1ccc(C(c2ccc(C#N)cc2)n2cncn2)cc1
inactive: viability [1] 96.2% | Potency [2] | Potency [3] | Potency [4] | Potency [5] | Potency [7]

CC(C)C(=O)OCC(=O)[C@@]12O[C@H](C3CCCCC3)O[C@@H]1C[C@H]1[C@@H]3CCC4=CC(=O)C=C[C@]4(C)[C@H]3[C@@H](O)C[C@@]12C
active: Potency [2] 14.8 µM | Potency [3] 23.5 µM | Potency [4] 20.9 µM | Potency [7] 16.6 µM
inactive: viability [1] 102%

Nc1nc(F)nc2c1ncn2C1OC(COP(=O)(O)O)C(O)C1O (configuration not stated)
active: Potency [1] 4.68 µM | Potency [2] 18.6 µM | Potency [3] 18.6 µM | Potency [4] 16.6 µM | Potency [5] 6.61 µM | Potency [7] 9.34 µM

Cc1ccc(NS(=O)(=O)c2cccc(C#N)c2)c2[nH]cc(C#N)c12
active: Potency [1] 14.8 µM | Potency [2] 1.18 µM | Potency [3] 0.296 µM | Potency [6] 0.833 µM

Ac-PHSCN-NH2
inactive: viability [1] 109% | Potency [2] | Potency [3] | Potency [4] | Potency [5] | Potency [7]

Cc1cc(O)cc2c1[C@]1(C)CC[C@H]3C(C)(C)CCC[C@]3(C)[C@H]1C2
inactive: viability [1] 50.3% | viability (% of control) [2] 14.4% [at 5.12 µM] | viability, % of control [3] 0.199% [at 5.12 µM] | viability (% of control) [6] 14.8% [at 5.12 µM]

CCC(=O)OCC(=O)C1(OC(=O)CC)C(C)CC2C3CCC4=CC(=O)C=CC4(C)C3(F)C(O)CC21C (configuration not stated)
inactive: viability [1] 109% | Potency [2] | Potency [3] | Potency [4] | Potency [5] | Potency [7]

N=C(N)c1ccc2nc(-c3cc(CC(=O)N[C@@H](CC(=O)O)C(=O)O)cc(-c4cc(S(N)(=O)=O)ccc4O)c3O)[nH]c2c1
inactive: viability [1] 117% | Potency [2] | Potency [3] | Potency [4] | Potency [5] | Potency [7]

COC1=C(OC)C(=O)C(C/C=C(\C)CC/C=C(\C)CC/C=C(\C)CC/C=C(/C)CC/C=C(\C)CC/C=C(\C)CC/C=C(\C)CC/C=C(\C)CC/C=C(\C)CCC=C(C)C)=C(C)C1=O
inactive: viability [1] 117% | Potency [2] | Potency [3] | Potency [4] | Potency [5] | Potency [7]

OC[C@H]1O[C@@H](S[C@@H]2O[C@H](CO)[C@H](O)[C@H](n3cc(-c4cccc(F)c4)nn3)[C@H]2O)[C@H](O)[C@@H](n2cc(-c3cccc(F)c3)nn2)[C@H]1O
inactive: viability [1] 115% | Potency [2] | Potency [3] | Potency [4] | Potency [5] | Potency [7]

CC1(C)OCCn2c1nc1c(N3CCOCC3)nc(-c3cnc(N)nc3)nc12
active: Potency [1] 1.86 µM | Potency [2] 0.934 µM | Potency [3] 0.934 µM | Potency [6] 0.468 µM

CS(=O)(=O)Nc1cc2occ(NC=O)c(=O)c2cc1Oc1ccccc1
inactive: viability [1] 101% | Potency [2] | Potency [3] | Potency [4] | Potency [5] | Potency [7]

N#Cc1cc2cc(CN3CCC(Nc4ncnc5sc(CC(F)(F)F)cc45)CC3)c(O)cc2n1Cc1cn[nH]c1
active: Potency [1] 23.5 µM | Potency [2] 18.6 µM | Potency [3] 5.9 µM | Potency [4] 23.5 µM | Potency [7] 26.3 µM

Cc1cc(-c2cnn3c(NCC4CC(C)(O)C4)cc(Oc4cccnc4)nc23)ccc1C(=O)NC1CC1 (configuration not stated)
active: Potency [1] 1.18 µM | Potency [2] 0.263 µM | Potency [3] 0.332 µM | Potency [4] 0.934 µM | Potency [7] 1.05 µM

C[C@]12CCC3[C@@H](CC[C@H]4NC(=O)C=C[C@]34C)[C@@H]1CC[C@@H]2C(=O)Nc1cc(C(F)(F)F)ccc1C(F)(F)F (some centres not stated)
inactive: viability [1] 118% | Potency [2] | Potency [3] | Potency [4] | Potency [5] | Potency [7]
